# Source: PubChem BioAssay (National Center for Advancing Translational Sciences (NCATS))
# p53 reactivation = qHTS assay for re-activators of p53 using a Luc reporter | H1299 p53-A138V BP100-luciferase reporter, luminescence, 24 h | Potency, µM (series often up to 92.2 µM), for the others: at the top dose activity change, positive = activation, actives largely listed as activators | actives 0.063% (n = 320,000); note: % of control where 0% means no effect; nearly all actives have a fitted effect of over 45% in size
#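 H1299 (p53-null), stable ts p53-A138V + BP100-Luc; 1000 cells/well, Opti-MEM/10% FBS; cpd 4 pt, 1:5; 24 h, 37 deg C, 5% CO2; detection reagent 10 min RT; luminescence.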
# ELG1 genotox = qHTS screen for small molecules that induce genotoxicity in human embryonic kidney (HEK293T) cells expressing luciferase-tagged ELG1 | HEK293T ELG1-luciferase reporter, luminescence, 16 h | actives 1.3% (n = 330,000) | Potency, µM (doses to about 46 µM), for inactives: top-dose activity change, positive = activation, most hits filed as activators; note: % of control where 0% means no effect; nearly all actives have a fitted effect of over 60% in size
#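 Cells (2,000/well) expressing the ELG1-luciferase fusion are dosed by pin tool and kept 16 hr at 37 °C, 5% CO2. Signal comes from ONE-Glo luciferase reagent after 30 min at room temperature.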
# SMN2 splice enh = qHTS Assay for Enhancers of SMN2 Splice Variant Expression. HEK293 SMN2-luciferase splicing reporter, luminescence, 30-36 h. Potency, µM (doses to about 46.1 µM), without a hit: top-dose activity change, positive = activation, hits mostly activators. actives 2.8% (n = 210,000). AID 1458, 2008; note: % of control where 0% means no effect; nearly all actives have a fitted effect of over 55% in size
#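 HEK293 cells carry an SMN2 minigene-luciferase reporter in which exon 7 inclusion puts luciferase in frame. Cells were seeded at 2000 cells/well, attached for 10-12 hours, then exposed to compounds for 30-36 hours at 37C before ONE-Glo luminescence.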
# Rab9 prom act = qHTS Assay for Rab9 Promoter Activators; Huh7 Rab9 promoter-luciferase reporter, luminescence, 24 h; AID 485297, 2010; Potency, µM (titrated, usually from 9.22 µM), without a hit: at the highest dose activation, negative = inhibition, hits mostly activators; actives 2.8% (n = 320,000); note: % of control where 0% means no effect; nearly all actives have a fitted effect of over 60% in size
#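 Huh7 cells stably carrying Rab9 promoter–luciferase reporter, plated 1500 cells/well, compound added after 2 h and incubated 24 h at 37 °C; luciferase luminescence then read after 10 min with detection reagent.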
# FLuc modulator = qHTS profiling assay for firefly luciferase inhibitor/activator using purifed enzyme and Km concentrations of substrates (counterscreen for miR-21 project) | Luciferin 4-monooxygenase (Photinus pyralis), P08659 | purified FLuc, Km substrates, luminescence inhibition | Potency, µM (doses to about 57.5 µM), for inactives: at the top dose activity change, negative = inhibition, hits mostly inhibitors | actives 6.9% (n = 360,000) | AID 588342, 2011;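 note: plate controls were vehicle for no effect and reference inhibitor for full effect; nearly all actives have a fitted effect of over 55% in size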
# Target sequence (P08659 whole entry, looked up): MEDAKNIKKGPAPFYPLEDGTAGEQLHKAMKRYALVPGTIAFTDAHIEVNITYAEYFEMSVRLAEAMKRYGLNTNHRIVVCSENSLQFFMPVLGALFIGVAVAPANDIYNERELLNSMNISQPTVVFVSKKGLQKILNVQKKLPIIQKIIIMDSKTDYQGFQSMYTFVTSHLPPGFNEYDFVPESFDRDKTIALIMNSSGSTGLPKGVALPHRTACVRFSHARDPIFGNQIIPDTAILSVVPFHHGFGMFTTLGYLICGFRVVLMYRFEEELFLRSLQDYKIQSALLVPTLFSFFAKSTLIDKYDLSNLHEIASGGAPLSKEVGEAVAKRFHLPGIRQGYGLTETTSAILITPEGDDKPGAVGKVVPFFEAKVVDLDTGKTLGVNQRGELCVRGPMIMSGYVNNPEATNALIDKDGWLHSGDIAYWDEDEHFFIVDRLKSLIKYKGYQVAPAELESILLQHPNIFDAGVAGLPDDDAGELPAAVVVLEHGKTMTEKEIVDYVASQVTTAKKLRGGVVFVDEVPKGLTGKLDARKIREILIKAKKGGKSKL
#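 Purified P. pyralis luciferase (10nM final) with 10uM D-luciferin and 10uM ATP (Km levels) in 50mM Tris acetate pH 7.5, 10mM Mg acetate, 0.01% Tween-20, 0.05% BSA; qHTS 6-point titration, ~60 µM downward; luminescence read.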
# NPC1 prom act = qHTS Assay for NPC1 Promoter Activators | Huh7 NPC1 promoter luciferase reporter, 24 h | Potency, µM (series often up to 9.22 µM), without a hit: at the top dose activation, usual class: activators | actives 2.4% (n = 320,000) | AID 485313, 2010; note: % of control where 0% means no effect; nearly all actives have a fitted effect of over 60% in size
#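 Huh7 cells stably carrying NPC1 promoter–luciferase, plated in Opti-MEM with 10% FBS for 2 h, were exposed to compound in DMSO for 24 h at 37 °C; luciferase reagent was added for 10 min and luminescence read.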
# * hit, by the source's call; ? = inconclusive; . = no result given; [ ] = remark or other dose. Only some compounds are listed: those with a hit (about 7.3% of all), similar ones and a draw of the others. Calls come from the whole dose curve; as a rule, active = well fitted curve in the direction sought with a large enough effect; inconclusive = small, poorly fitted or top-dose-only effect, or another doubt; inactive = no such curve, though single readings can be large; an effect the other way counts as inactive or inconclusive. Potency is the fitted concentration of half-maximal effect.
SMILES,p53 reactivation,ELG1 genotox,SMN2 splice enh,Rab9 prom act,FLuc modulator,NPC1 prom act
COc1ccc(C(=O)Nc2ccc(C(=O)N3CCOCC3)cc2)cc1OC,12%,?,.,9%,?,1%
CCNC(=O)CC1C(=O)N(c2ccc(F)cc2)C(=O)N1Cc1ccc(OC)c(OC)c1 (centres undefined),.,.,1%,.,-2%,.
CCc1ccc(NC(=O)Nc2ccon2)cc1,?,?,.,2.5µM*,7.6µM*,2.2µM*
Cc1cc(SCC(=O)c2ccccc2)nc(=O)[nH]1,?,12%[9.26 µM],.,4µM*,15µM*,2.5µM*
CCOC(=O)Cn1c(=O)c2c(nc3n2CCN3c2ccc(C)cc2)n(C)c1=O,5%,-6%,18%,-3%,1%,1%
Cc1cc(C)c(C(CC(=O)c2cccs2)C(C#N)C#N)c(C)c1 (centres undefined),?,18µM*,?,3.5µM*,12µM*,?
COc1ccccc1NC(=O)Cn1c(=O)n(Cc2ccc3c(c2)OCO3)c(=O)c2oc3ccccc3c21,.,.,.,.,-2%,.
CCc1ccc(CN(Cc2ccco2)c2cnc(S(C)(=O)=O)nc2C(=O)Nc2cccc(C)c2)cc1,.,.,.,.,4%,.
O=c1c(-c2ccc(Cl)cc2)c[nH]n1-c1ccccc1,?,12%,.,0%[1.84 µM],9.5µM*,?
Cc1ccc(NC(=O)CCC(=O)c2cccs2)c(Br)c1,11%,?,.,3.5µM*,?,?
CCN(CC)c1ccc(/C=N/NC(=O)c2ccco2)c(O)c1,?,23µM*,.,-17%,5.4µM*,-5%
COc1ccccc1CCNC(=O)Cn1c(=O)oc2ccccc21,5%,-8%,.,4%,15µM*,-7%
COc1cccc(-c2cn3nc(C)c(C)nc3n2)c1,12%,?,13µM*,2.8µM*,11µM*,2µM*
CCCCOc1ccc(C2=CSC3=NCCN23)cc1[N+](=O)[O-],5%,8%,.,-3%,-1%,-1%
C=CCN(C(=O)CSC1=NC(=O)CN1C(C)=O)c1nc(C)c(-c2ccccc2)s1,24%,10%,?,-36%,6.7µM*,6%
CC1CCc2c(C(=O)Nc3cccc(-c4nn[nH]n4)c3)csc2C1 (centres undefined),16%,?,.,?,2.7µM*,16%
COc1ccc(C(=O)NNC(=O)c2ccccn2)cc1,-26%,0.15µM*,2.5µM*,0.32µM*,0.085µM*,0.32µM*
C/C(=N\NC(=O)c1ccccc1OCCOc1ccccc1)c1ccccc1F,3%,-10%,.,2%,?,-3%
CCCn1c(CNC(=O)c2cccs2)nc2ccccc21,-1%,-6%,-7%,-9%,-2%,-1%
Cc1cccc(NC(=O)c2cc(NC(=O)C3CCCCC3C(=O)O)ccc2N2CCOCC2)c1 (centres undefined),11%,0%,.,23%,21µM*,16%
COc1cccc(Cn2cccc(NC(=O)Nc3ccccc3C)c2=O)c1,-4%,-7%,.,0%,5%,-7%
CCc1ccccc1NS(=O)(=O)c1ccc2[nH]cc(C(=O)NCC3CCCO3)c(=O)c2c1 (centres undefined),.,.,.,2%,?,-2%
Cc1ccc(-c2cc(C(=O)N3CCN(c4ccccc4O)CC3)c3ccccc3n2)cc1,17%,-1%,.,?,2.4µM*,?
c1cnc(N2CCN(c3ncc4c(n3)CCNC4)CC2)nc1,.,.,?,.,0%,.
C/C(=N\O)c1ccc2[nH]ccc2c1,12%,15%,22%,?,?,-4%
